Records with an inconclusive call do not appear. Activity calls are given as the source filed them. Unless noted, calls come from the whole dose curve; as a rule, active = well fitted curve in the direction sought with a large enough effect; inconclusive = small, poorly fitted or top-dose-only effect, or another doubt; inactive = no such curve, though single readings can be large; an effect the other way counts as inactive or inconclusive.
Columns and labels:
[1] = AP1 Signaling Pathway (AID 357; active = well fitted curve in either direction with a large enough effect, not every such curve was filed as active;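 note: ME-180 reporter cells stimulated with EGF at its EC50 level; % is set by controls: 0 for no effect and ±100 for the full control effect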); conditions: ME-180 AP-1-bla reporter, EGF-induced, beta-lactamase ratio, 5 h; at 7.69 µM (top of the series) unless noted
Summary of the method: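 Modulation of EGF-driven AP-1 transcription was assessed with a beta-lactamase reporter in ME-180 cells. Compound and EC50 EGF were co-incubated 5 hours at 37 °C before 2.5-hour CCF4 loading at room temperature and dual-emission reading.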

[2] = NFAT Signaling Pathway (AID 444; active = well fitted curve in either direction with a large enough effect, not every such curve was filed as active;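 note: carbachol stimulus at about its EC50 of 1 µM final; % is set by controls: 0 for no effect and ±100 for the full control effect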); conditions: Jurkat NFAT-bla M1, carbachol, beta-lactamase ratio, 5 h; at 7.69 µM (top of the series) unless noted
Summary of the method: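 Read-out: CCF4 FRET ratio (460 nm/530 nm) after 1 h RT dye loading, used for %activity and AC50 from titration series. Cells: Jurkat NFAT-β-lactamase/M1 line, treated with compound plus 1 uM carbachol for 5 h, 37 °C.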

[3] = Stat Signaling Pathway (AID 446; active = well fitted curve in either direction with a large enough effect, not every such curve was filed as active;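 note: ME-180 cervical cancer cells given 40 pM IL-6 alongside compound; SIE-controlled beta-lactamase reporter measured as 460/530 nm FRET emission ratio; % is set by controls: 0 for no effect and ±100 for the full control effect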); conditions: ME-180 SIE beta-lactamase reporter, IL-6 stimulated, 5 h; at 7.69 µM (top of the series) unless noted
Summary of the method: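 Normalization used AC90 stimulation (300 pM IL-6) and AC90 inhibition (125 nM pan-JAK inhibitor at 40 pM IL-6). The underlying signal is SIE-driven beta-lactamase in ME-180 cells after 5 h IL-6 exposure with compound.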

[4] = biological target: Glucocorticoid receptor (Homo sapiens) (UniProt P04150); assay: GR-GFP Redistribution (AID 450;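 active = compounds whose dose series gives a full or clear partial fitted curve of increased nuclear translocation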; note: potency is the fitted concentration of half-maximal effect); conditions: U2OS GR-GFP nuclear translocation, laser cytometry, 2 h
Sequence of Glucocorticoid receptor (Homo sapiens) (P04150 whole entry, looked up, the tested form may be a part): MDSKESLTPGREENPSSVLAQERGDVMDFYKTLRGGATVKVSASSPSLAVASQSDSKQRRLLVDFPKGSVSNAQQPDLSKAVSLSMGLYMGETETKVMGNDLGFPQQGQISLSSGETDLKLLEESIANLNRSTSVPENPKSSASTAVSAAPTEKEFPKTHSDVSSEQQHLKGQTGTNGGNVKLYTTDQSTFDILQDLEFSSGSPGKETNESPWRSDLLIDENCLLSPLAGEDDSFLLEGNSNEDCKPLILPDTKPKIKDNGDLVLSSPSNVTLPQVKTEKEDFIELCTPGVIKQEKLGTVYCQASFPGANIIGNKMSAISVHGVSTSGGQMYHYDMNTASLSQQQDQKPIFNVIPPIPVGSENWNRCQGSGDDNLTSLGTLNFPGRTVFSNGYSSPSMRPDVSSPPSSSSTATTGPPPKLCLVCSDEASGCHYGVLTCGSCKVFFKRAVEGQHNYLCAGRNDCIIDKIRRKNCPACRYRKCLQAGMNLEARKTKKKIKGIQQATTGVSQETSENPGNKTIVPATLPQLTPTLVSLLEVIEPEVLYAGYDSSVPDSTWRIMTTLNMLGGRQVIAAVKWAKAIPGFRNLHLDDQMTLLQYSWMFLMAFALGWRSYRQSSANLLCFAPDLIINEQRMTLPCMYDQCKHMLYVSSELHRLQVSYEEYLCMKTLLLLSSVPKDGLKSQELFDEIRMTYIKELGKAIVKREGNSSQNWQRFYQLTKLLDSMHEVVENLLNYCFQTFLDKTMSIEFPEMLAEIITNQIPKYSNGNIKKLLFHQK

[5] = biological target: Glucocorticoid receptor (Homo sapiens) (UniProt P04150); assay: GR-EFC Redistribution (AID 451; calls by dose curve; note: potency is the fitted concentration of half-maximal effect); conditions: CHO-K1 GR-EFC translocation, beta-gal luminescence, 2 h
Summary of the method: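 Translocation of GR-ED fusion to nuclear EA restores b-gal, read by luminescence after 1 h room-temperature detection. Engineered CHO-K1 biosensor cells, 1,000/well, exposed 2 h at 37 C to titrations up to 46 uM final.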

[6] = biological target: Mitogen-activated protein kinase 10 (Mus musculus) (UniProt Q61831); assay: JNK3 AlphaScreen Assay (AID 530; active = well fitted curve in either direction with a large enough effect, not every such curve was filed as active;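 note: kinase came from lysate of stimulated human HepG2 cells; signal reports phosphorylation of biotinylated GST-cJun 1-79 at Ser73 with 10 µM ATP; % is set by controls: 0 for no effect and ±100 for the full control effect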)
Summary of the method: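 Kinase buffer: 20 mM Tris-HCl pH 7.6, 10 mM MgCl2, 1 mM DTT, 0.1 mM Na3VO4, 0.01% Tween-20; ATP 10 uM. Substrate biotin-GST-cJun(1-79), enzyme from activated HepG2 lysates. Detection by Ser73 phospho-antibody AlphaScreen.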

[7] = biological target: 3',5'-cyclic-AMP phosphodiesterase 4B (Homo sapiens) (UniProt Q07343); assay: qHTS Assay for Inhibitors of PDE-IV (AID 607; active = well fitted activation curve with a large enough effect in the main read-out, with a control signal flat, not every such curve was filed as active; note: % of control where 0% means no effect)
Sequence of 3',5'-cyclic-AMP phosphodiesterase 4B (Homo sapiens) (Q07343 whole entry, looked up): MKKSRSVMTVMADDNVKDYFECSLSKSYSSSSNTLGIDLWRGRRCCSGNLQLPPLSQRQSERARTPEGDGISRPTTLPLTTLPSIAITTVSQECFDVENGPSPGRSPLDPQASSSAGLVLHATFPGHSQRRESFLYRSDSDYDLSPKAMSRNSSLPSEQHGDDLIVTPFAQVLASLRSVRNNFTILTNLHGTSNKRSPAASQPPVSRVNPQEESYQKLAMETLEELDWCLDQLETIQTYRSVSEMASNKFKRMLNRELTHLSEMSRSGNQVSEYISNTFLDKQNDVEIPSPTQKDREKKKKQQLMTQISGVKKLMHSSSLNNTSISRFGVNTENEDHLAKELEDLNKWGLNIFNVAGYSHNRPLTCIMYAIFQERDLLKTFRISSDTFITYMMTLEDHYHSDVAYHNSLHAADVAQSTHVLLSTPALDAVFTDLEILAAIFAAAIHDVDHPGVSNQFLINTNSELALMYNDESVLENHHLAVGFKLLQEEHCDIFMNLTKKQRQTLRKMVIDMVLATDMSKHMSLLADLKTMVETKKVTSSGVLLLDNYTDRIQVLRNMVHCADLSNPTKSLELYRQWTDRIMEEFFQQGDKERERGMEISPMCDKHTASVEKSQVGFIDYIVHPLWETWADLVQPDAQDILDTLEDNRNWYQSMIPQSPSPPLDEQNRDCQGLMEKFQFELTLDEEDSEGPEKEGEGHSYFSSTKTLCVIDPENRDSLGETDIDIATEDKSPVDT
Summary of the method: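 HEK293 ACTOne cells with CNG channel (1000/well), endogenous PDE4; membrane potential dye, compounds up to 22.9 uM final. Fluorescence Ex 535/Em 590; RO 20-1724 (100 uM final) as reference.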

[8] = qHTS Assay for Lipid Storage Modulators (AID 1519; calls by dose curve); conditions: Drosophila S3 cells, BODIPY lipid droplet/cell ratio, laser cytometry, cells loaded with oleic acid; for activity change, negative = inhibition: at 57.5 µM (top of the series)
Summary of the method: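 Cells seeded at 5,000 per well were treated with compounds over a concentration series and loaded with oleic acid (400 uM, as added). Lipid droplet fluorescence (488 nm excitation, 500-530 nm channel) was read by laser-scanning cytometry and normalized to 20 uM Triacsin C.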

[9] = biological target: Dual specificity protein kinase CLK4 (Homo sapiens) (UniProt Q9HAZ1); assay: qHTS Assay for Inhibitors of CDC-like Kinase 4 (Kinase-Glo Assay) (AID 1770); note: nearly all actives have a fitted effect of over 65% in size; note: potency is the fitted concentration of half-maximal effect
Sequence of Dual specificity protein kinase CLK4 (Homo sapiens) (Q9HAZ1 whole entry, looked up): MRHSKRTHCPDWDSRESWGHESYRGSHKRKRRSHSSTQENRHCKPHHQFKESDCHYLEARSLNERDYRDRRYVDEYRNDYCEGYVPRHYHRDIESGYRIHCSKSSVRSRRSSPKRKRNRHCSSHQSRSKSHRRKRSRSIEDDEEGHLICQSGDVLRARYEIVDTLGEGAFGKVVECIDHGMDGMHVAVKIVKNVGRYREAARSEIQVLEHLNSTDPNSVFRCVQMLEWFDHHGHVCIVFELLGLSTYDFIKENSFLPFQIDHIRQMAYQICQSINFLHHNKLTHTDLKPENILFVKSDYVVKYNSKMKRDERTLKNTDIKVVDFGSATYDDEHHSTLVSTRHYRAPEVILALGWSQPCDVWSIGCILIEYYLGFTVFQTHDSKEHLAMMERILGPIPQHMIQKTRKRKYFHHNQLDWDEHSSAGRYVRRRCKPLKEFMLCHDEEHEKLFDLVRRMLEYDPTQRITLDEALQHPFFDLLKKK
Summary of the method: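 Recombinant human Clk4 (25 nM) phosphorylated RS repeat peptide (100 uM) with 1 uM ATP in Tris pH 7.5/MgCl2/EGTA/DTT/Triton buffer for 4.5 h at room temperature. Residual ATP was quantified by Kinase-Glo luciferase luminescence.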

[10] = biological target: Dual specificity protein kinase CLK4 (Homo sapiens) (UniProt Q9HAZ1); assay: qHTS Assay for Inhibitors of CDC-like Kinase 4 (ADP-Glo Assay) (AID 1771); note: nearly all actives have a fitted effect of over 70% in size; note: potency is the fitted concentration of half-maximal effect
Summary of the method: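 25 nM Clk4, 100 uM RS peptide, 1 uM ATP (final); 2 mM MgCl2, 0.5 mM EGTA, 2.5 mM DTT, 0.01% Triton X-100; 1 hr RT. ADP-Glo readout: ATP depletion 45 min, conversion/luciferase 30 min, luminescence.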

[11] = biological target: Dual specificity protein kinase CLK4 (Homo sapiens) (UniProt Q9HAZ1); assay: qHTS Assay for Inhibitors of CDC-like Kinase 4 (ADP-FP Assay) (AID 1795); note: nearly all actives have a fitted effect of over 60% in size; note: potency is the fitted concentration of half-maximal effect
Summary of the method: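 Recombinant human Clk4 (6.25 nM) phosphorylated RS repeat peptide (100 uM) with 1 uM ATP in Tris pH 7.5/MgCl2/EGTA/DTT/Triton buffer for one hour. ADP was quantified by Transcreener competitive fluorescence polarization against an ADP calibration curve.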

[12] = biological target: Ubiquitin carboxyl-terminal hydrolase 1 (Homo sapiens) (UniProt O94782); assay: Inhibitors of USP1/UAF1: Pilot qHTS (AID 504865);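 note: rhodamine fluorescence freed from ubiquitin-rhodamine substrate followed over time; top concentration of the series differs between compounds; % is set by controls: 0 for no effect and ±100 for the full control effect; nearly all actives have a fitted effect of over 35% in size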
Sequence of Ubiquitin carboxyl-terminal hydrolase 1 (Homo sapiens) (O94782 whole entry, looked up): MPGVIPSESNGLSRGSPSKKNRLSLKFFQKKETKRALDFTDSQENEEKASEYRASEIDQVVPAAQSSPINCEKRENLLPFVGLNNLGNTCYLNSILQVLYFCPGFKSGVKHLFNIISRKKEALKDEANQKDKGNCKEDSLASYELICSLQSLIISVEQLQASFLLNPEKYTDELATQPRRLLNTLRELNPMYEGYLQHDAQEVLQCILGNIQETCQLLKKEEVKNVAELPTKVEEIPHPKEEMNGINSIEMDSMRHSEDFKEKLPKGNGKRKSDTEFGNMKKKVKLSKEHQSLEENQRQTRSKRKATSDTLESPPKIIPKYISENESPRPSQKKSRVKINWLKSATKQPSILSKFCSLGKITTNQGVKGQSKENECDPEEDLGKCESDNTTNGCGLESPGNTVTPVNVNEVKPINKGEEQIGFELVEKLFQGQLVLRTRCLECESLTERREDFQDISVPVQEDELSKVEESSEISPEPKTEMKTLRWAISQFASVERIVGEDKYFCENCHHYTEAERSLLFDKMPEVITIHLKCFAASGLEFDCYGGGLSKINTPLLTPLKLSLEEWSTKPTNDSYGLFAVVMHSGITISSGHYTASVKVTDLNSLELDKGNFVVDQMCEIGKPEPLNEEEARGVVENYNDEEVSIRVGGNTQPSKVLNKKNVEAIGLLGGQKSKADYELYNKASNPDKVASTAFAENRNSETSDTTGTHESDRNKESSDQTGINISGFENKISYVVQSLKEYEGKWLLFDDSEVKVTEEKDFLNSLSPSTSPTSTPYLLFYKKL
Summary of the method: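 USP1/UAF1 complex (1nM) preincubated with compound 15 min at room temperature, then Ub-Rho substrate (150nM final) added. Fluorescence read kinetically at 480/540 nm, 6 reads every 60 seconds. Buffer: 50mM HEPES pH 7.8, 0.5mM EDTA, 0.1 mg/ml BSA, 1mM TCEP, 0.01% Tween-20.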

[13] = Primary qHTS for small molecule stabilizers of the endoplasmic reticulum resident proteome: Secreted ER Calcium Modulated Protein (SERCaMP) assay (AID 1508630); note: % is set by controls: 0 for no effect and ±100 for the full control effect
Summary of the method: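 The SH-SY5Y reporter protocol was run at 3 concentrations up to 38.3 uM (primary) or 11 concentrations (follow-up): 16 h compound, 100 nM thapsigargin for 4 h, then extracellular luciferase luminescence.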

[14] = biological target: Cytochrome P450 1A2 (Homo sapiens) (UniProt P05177); assay: p450-cyp1a2 (AID 410; calls by dose curve; note: potency is the fitted concentration of half-maximal effect)
Sequence of Cytochrome P450 1A2 (Homo sapiens) (P05177 whole entry, looked up): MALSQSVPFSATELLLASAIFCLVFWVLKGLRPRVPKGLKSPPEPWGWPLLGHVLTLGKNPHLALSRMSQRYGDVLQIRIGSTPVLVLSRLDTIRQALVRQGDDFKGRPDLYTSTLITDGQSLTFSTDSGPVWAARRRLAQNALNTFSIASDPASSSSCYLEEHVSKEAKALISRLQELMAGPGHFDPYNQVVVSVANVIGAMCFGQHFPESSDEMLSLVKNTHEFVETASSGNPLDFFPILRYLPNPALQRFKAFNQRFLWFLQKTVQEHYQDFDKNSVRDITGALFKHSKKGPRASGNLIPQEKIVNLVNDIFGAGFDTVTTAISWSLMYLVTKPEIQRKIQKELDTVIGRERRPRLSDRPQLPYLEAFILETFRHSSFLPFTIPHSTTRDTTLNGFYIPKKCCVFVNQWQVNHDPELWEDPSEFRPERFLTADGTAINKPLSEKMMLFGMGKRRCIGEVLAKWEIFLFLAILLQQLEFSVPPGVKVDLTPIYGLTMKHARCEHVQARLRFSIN
Summary of the method: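 20nM CYP1A2, 100uM Luciferin-ME (=Km), 100mM KPO4; cpd 10 min RT; +NADPH regen, 60 min RT; stop/detect 20 min; luminescence. Normalized to furafylline 57 uM = full inhibition.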

[15] = biological target: Cytochrome P450 3A4 (Homo sapiens) (UniProt P08684); assay: qHTS Assay for Activators of Cytochrome P450 3A4 (AID 885); note: nearly all actives have a fitted effect of over 65% in size
Sequence of Cytochrome P450 3A4 (Homo sapiens) (P08684 whole entry, looked up): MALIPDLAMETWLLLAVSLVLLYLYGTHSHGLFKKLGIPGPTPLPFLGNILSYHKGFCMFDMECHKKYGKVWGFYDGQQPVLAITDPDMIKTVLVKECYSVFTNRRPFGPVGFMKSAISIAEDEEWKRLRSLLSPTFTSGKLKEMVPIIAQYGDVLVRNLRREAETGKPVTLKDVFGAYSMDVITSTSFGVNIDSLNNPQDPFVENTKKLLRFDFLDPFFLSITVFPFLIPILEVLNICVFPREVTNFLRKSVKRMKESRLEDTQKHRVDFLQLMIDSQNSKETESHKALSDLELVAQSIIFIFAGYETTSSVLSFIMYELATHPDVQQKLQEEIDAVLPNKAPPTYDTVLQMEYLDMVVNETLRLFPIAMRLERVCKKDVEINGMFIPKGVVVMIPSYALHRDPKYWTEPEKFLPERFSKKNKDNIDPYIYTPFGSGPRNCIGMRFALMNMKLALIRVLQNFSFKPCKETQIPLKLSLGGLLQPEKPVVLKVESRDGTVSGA
Summary of the method: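 Human CYP3A4 dealkylates Luciferin-PPXE to luciferin, which luciferase detection converts to light. Substrate was at its KM (25uM), buffer 200mM KPO4, reaction 60 min at RT.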

[16] = qHTS Assay for Identification of Small Molecule Agonists for Hypoxia Response Element Signaling Pathway (AID 914; active = well fitted activation curve with a large enough effect in the signal ratio, with a control signal flat, not every such curve was filed as active; the % refers to the signal ratio; note: potency is the fitted concentration of half-maximal effect); conditions: ME-180 HRE-bla reporter, beta-lactamase ratio, CoCl2, 17 h; activation: stronger effect = higher value
Summary of the method: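 ME-180 cells carrying an HRE-driven beta-lactamase reporter were treated with compounds in a titration series plus an EC50 level of CoCl2 for 17 h at 37 degrees Celsius; CCF4 readout as the 460nm/530nm ratio gave AC50 values.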

[17] = biological target: Lysosomal acid glucosylceramidase (Homo sapiens) (UniProt P04062); assay: Glucocerebrosidase-p2 (AID 348; in the data active = potency below about 10 µM; note: potency is the fitted concentration of half-maximal effect); conditions: purified GBA, blue fluorogenic substrate, 40 min
Sequence of Lysosomal acid glucosylceramidase (Homo sapiens) (P04062 whole entry, looked up): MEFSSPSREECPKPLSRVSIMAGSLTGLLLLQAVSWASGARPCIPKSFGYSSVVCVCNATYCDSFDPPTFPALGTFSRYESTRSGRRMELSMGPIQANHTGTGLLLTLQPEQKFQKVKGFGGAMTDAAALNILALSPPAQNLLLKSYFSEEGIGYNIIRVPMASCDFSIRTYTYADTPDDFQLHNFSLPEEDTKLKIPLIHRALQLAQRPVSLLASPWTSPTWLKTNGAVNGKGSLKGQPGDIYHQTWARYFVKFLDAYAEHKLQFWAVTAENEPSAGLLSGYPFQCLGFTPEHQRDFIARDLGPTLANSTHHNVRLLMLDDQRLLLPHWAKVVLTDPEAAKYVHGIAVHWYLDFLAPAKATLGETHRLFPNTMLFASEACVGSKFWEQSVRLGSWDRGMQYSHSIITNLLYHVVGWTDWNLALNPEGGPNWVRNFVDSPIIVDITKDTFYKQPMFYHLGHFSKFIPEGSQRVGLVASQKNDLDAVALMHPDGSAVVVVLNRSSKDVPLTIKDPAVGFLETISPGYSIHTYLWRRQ
Summary of the method: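 Normal human glucocerebrosidase (0.2 nM) with blue fluorogenic substrate (80 uM final) in citrate/phosphate pH 5.9 with 10mM sodium taurocholate, 0.01% tween-20; 40 min RT, NaOH/glycine stop; fluorescence Ex 365/Em 440; AC50 from a titration from 0.6 nM upwards.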

[18] = biological target: Cytochrome P450 2C9 (Homo sapiens) (UniProt P11712); assay: qHTS Assay for Inhibitors and Substrates of Cytochrome P450 2C9 (AID 883); note: potency is the fitted concentration of half-maximal effect; nearly all actives have a fitted effect of over 60% in size
Sequence of Cytochrome P450 2C9 (Homo sapiens) (P11712 whole entry, looked up): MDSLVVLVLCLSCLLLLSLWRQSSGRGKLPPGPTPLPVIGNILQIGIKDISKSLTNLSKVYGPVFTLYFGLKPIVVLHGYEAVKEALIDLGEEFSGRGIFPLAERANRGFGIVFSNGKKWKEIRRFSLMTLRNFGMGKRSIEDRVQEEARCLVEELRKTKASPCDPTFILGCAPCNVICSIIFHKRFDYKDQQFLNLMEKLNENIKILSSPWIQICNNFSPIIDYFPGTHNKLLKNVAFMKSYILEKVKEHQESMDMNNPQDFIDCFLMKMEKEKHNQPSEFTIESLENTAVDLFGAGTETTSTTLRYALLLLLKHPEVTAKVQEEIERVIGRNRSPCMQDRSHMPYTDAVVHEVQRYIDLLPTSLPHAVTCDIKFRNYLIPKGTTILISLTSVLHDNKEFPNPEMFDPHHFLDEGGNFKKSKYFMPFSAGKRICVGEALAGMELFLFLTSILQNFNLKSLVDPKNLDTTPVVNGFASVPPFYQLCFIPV
Summary of the method: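 Inhibition of CYP2C9 is scored as loss of luminescence, with 57uM sulphaphenazole defining 100% inhibition. Substrate Luciferin-H is used at 100uM, equal to its KM; enzyme at 10nM in 25mM KPO4, 60 min at 37C with NADPH regeneration.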

[19] = biological target: Cytochrome P450 3A4 (Homo sapiens) (UniProt P08684); assay: qHTS Assay for Inhibitors and Substrates of Cytochrome P450 3A4 (AID 884); note: % is set by controls: 0 for no effect and ±100 for the full control effect; nearly all actives have a fitted effect of over 50% in size
Summary of the method: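 Luminescent readout of luciferin produced by CYP3A4 (20 nM) dealkylation of Luciferin-PPXE, 25 uM (its KM). NADPH-driven reaction ran 60 min at RT after 10 min compound preincubation; data scaled to 57 uM ketoconazole as 100% inhibition.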

[20] = measured here: cell count channel max response
[21] = measured here: lipid channel max response

N#CCCn1c(=O)c(-c2ccc(F)cc2)nc2cnc(N3CCOCC3)nc21
activity change, negative = inhibition [1]: -0.71% (inactive)
activity change, negative = inhibition [2]: 13.6% (inactive)
activity, negative = inhibition [3]: 10.6% (inactive)
Potency [4]: > 9.22 µM (inactive)
Potency [5]: > 46 µM (inactive)
outcome [6]: inactive
Potency [7]: inactive
activity change, negative = inhibition [8]: 3.46% (inactive)
max response [8, 20]: 20.8%
max response [8, 21]: 23%
Potency [9]: inactive
Potency [10]: inactive
Potency [11]: inactive
Potency [12]: inactive
Potency [13]: inactive

COCCNc1ncnc2ccc(-c3cccc(NS(C)(=O)=O)c3)cc12
activity change, negative = inhibition [1]: -19.3% (inactive)
Potency [14]: 0.794 µM (active)
activity, negative = inhibition [3]: -4.92% (inactive)
Potency [4]: > 46 µM (inactive)
Potency [5]: > 46 µM (inactive)
outcome [6]: inactive
Potency [7]: inactive
Potency [15]: inactive
activity change, negative = inhibition [8]: 1.59% (inactive)
max response [8, 20]: -7.37%
max response [8, 21]: -7.54%
Potency [9]: 12.6 µM (active)
Potency [10]: 8.91 µM (active)
Potency [11]: 11.2 µM (active)
Potency [12]: inactive
Potency [13]: inactive

COc1ccc(-n2c(=O)c(-c3ccc(F)cc3)nc3cnc(N4CCOCC4)nc32)cc1
activity change, negative = inhibition [2]: 12.6% (inactive)
Potency [4]: > 9.22 µM (inactive)
Potency [5]: > 46 µM (inactive)
outcome [6]: inactive
Potency [7]: inactive
Potency [16]: 3.16 µM (active)
activity change, negative = inhibition [8]: 4.12% (inactive)
max response [8, 20]: 3.3%
max response [8, 21]: 4.35%
Potency [9]: inactive
Potency [10]: inactive
Potency [11]: inactive
Potency [12]: inactive
Potency [13]: inactive

c1nc(NC2CCNCC2)c2cc(-c3ccoc3)ccc2n1
activity change, negative = inhibition [1]: -0.789% (inactive)
Potency [14]: 25.1 µM (active)
activity change, negative = inhibition [2]: 12.3% (inactive)
activity, negative = inhibition [3]: -3% (inactive)
Potency [4]: > 46 µM (inactive)
Potency [5]: > 46 µM (inactive)
outcome [6]: inactive
Potency [7]: inactive
activity change, negative = inhibition [8]: 0.0897% (inactive)
max response [8, 20]: 13.4%
max response [8, 21]: 11.3%
Potency [9]: 0.891 µM (active)
Potency [10]: 1 µM (active)
Potency [11]: 0.631 µM (active)
Potency [12]: inactive
Potency [13]: inactive

N#Cc1cccc(-c2nc3cnc(Oc4cccc(Cl)c4)nc3n(C3CC3)c2=O)c1
Potency [17]: > 11.4 µM (inactive)
activity change, negative = inhibition [1]: -1.53% (inactive)
Potency [14]: 2.51 µM (active)
activity change, negative = inhibition [2]: 12.5% (inactive)
activity, negative = inhibition [3]: -10.1% (inactive)
Potency [4]: > 9.22 µM (inactive)
Potency [5]: > 46 µM (inactive)
outcome [6]: inactive
Potency [7]: inactive
Potency [18]: 3.16 µM (active)
Potency [19]: inactive
activity change, negative = inhibition [8]: -3.65% (inactive)
max response [8, 20]: 11%
max response [8, 21]: 8.29%
Potency [9]: inactive
Potency [10]: inactive
Potency [12]: inactive
Potency [13]: inactive

COCCn1c(=O)c(-c2ccc(F)cc2)nc2cnc(N3CCOCC3)nc21
activity change, negative = inhibition [1]: -9.35% (inactive)
Potency [14]: 5.01 µM (active)
activity change, negative = inhibition [2]: 16.8% (inactive)
activity, negative = inhibition [3]: -13.8% (inactive)
Potency [4]: > 9.22 µM (inactive)
Potency [5]: > 46 µM (inactive)
outcome [6]: inactive
Potency [7]: inactive
activity change, negative = inhibition [8]: 1.75% (inactive)
max response [8, 20]: 15.7%
max response [8, 21]: 16.8%
Potency [9]: inactive
Potency [10]: inactive
Potency [11]: inactive
Potency [12]: inactive
Potency [13]: inactive

— PubChem BioAssay (NCATS)
